About 4,400 (79%) of roughly 5,600 compounds were called active. So high a share suggests a set chosen from earlier hits. These entries were drawn from the full list. A number with no mark means an inactive call. Rule as the data show it: active = inhibition above about 27%; inactive = the rest.
What follows are molecules tested against Fructose-bisphosphate aldolase (Mycobacterium tuberculosis (strain ATCC 25618 / H37Rv)) (UniProt P9WQA3) (assay: M. tuberculosis aldolase blockers, biochemical, fluorescence, strain H37Rv, confirmation (AID 651616;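 also: 0% = vehicle wells and 100% = reference inhibitor wells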)). Settings: purified M. tuberculosis FBA, fluorescence read-out, at 1 µM, active compounds read high.
Sequence of Fructose-bisphosphate aldolase (Mycobacterium tuberculosis (strain ATCC 25618 / H37Rv)) (P9WQA3 whole entry, looked up): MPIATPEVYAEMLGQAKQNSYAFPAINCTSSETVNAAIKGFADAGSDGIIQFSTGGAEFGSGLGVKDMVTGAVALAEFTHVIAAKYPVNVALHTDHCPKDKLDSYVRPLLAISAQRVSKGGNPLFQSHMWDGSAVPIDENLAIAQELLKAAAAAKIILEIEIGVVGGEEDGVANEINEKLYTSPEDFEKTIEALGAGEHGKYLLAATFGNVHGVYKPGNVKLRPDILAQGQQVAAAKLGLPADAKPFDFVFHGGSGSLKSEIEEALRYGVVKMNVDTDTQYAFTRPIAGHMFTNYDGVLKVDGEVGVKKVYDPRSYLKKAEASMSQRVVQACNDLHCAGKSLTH

Compound	inhibition
CCCCN(CCCC)CC(O)Cn1c2ccccc2c(=O)c2ccccc21 (stereo not given)	113% (active)
CN(C)CCCn1c(N)c(C#N)c2nc(C#N)c(C#N)nc21	85.4% (active)
O=C(CCc1ccccc1)Nc1cccc(-c2nnc(-c3ccco3)o2)c1	91% (active)
CC1(C(=O)NCc2ccco2)Cc2c(-c3ccc4c(c3)OCO4)ccnc2O1 (stereo not given)	7.76%
O=C(O)c1cccnc1Sc1ncnc2sc3c(c12)CCC3	59.7% (active)
Cc1ccn2c(c1)nc(=O)c1cc(S(=O)(=O)N3CCC(C)CC3)ccc12	5.35%
CCN(CC)c1ccc2cc(C(=O)O)c(=O)oc2c1	22.1%
Cc1c(OC(C)C(=O)N[C@@H](Cc2ccccc2)C(=O)O)ccc2c3c(c(=O)oc12)CCCC3 (stereo not given in full)	5.53%
Cc1cc(C)nc(SCc2cn3c(C)cc(C)nc3n2)n1	102% (active)
Nc1ccccc1C(=O)NC1CCCCNC1=O (stereo not given)	151% (active)
Cc1cccc2c1-c1sc(C(=O)NCCCN3CCc4ccccc4C3)cc1CO2	0.47%
O=C(c1cc(-c2ccc(Cl)s2)nc2ccccc12)N1CCOCC1	111% (active)
COc1ccccc1N1N=C(c2cccs2)CC1c1ccccc1 (stereo not given)	46.8% (active)
COCCNc1nc(-n2nc(C)cc2C)nc2sc3c(c12)CCCC3	109% (active)
Cc1ccc(S(=O)(=O)N2CCN(C(=O)CSc3cc(C)ccc3C)CC2)c(C)c1	164% (active)
Cc1cc(C)c2nc3nc(C)cc(C)c3c(N)c2c1	41.1% (active)
COc1ccc(NC(=O)N2CCC(Cc3ccccc3)CC2)cc1	40.8% (active)
COc1ccc(C2C3=C(CCCC3=O)N(CC(=O)O)C3=C2C(=O)CCC3)cc1	128% (active)
N#Cc1c(N)n(CCOC(=O)c2ccc(Cl)cc2)c2nc3ccccc3nc12	40.4% (active)
COCCCNC(=O)/C(C#N)=C/c1c(N2CCCCCC2)nc2ccccn2c1=O	60.9% (active)
